# Assay results from PubChem BioAssay.
# Where “and” joins values, the source holds several entries; their conditions need not be identical. Equal entries are not always repeated. Calls of active or inactive are those of the source.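 Rule for the calls, unless noted: active = inhibition at or above 50% relative to wild type and mutant plate controls; inactive = inhibition below 50%.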
# Key:
# [1] = endothelial E-selectin expression blockers – imaging, HUVEC, immunofluorescence, MLSMR starter and 10KST1 sets, primary screen (AID 487;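 active = visually confirmed hit in the image check and inhibition above 20%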;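 for inhibition: signal is fraction of cell area covered by stained E-selectin grains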;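 for nuclei count: 100% = median nuclei count of all wells on the same plate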); conditions: HUVEC TNFalpha-induced E-selectin immunofluorescence imaging, at 2 µM; inhibition: stronger effect = higher value; nuclei count: measured here: cell number, toxicity
# [2] = Primary imaging screen for DUSP6 inhibitors that restore phospho-Erk in transfected HeLa cells, chemical complementation (AID 609;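 active = compounds giving at least 50% inhibition in the cell-based MKP-3 phosphatase rescue imaging test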;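 for inhibition: phospho-Erk level distribution per well compared with pooled transfected vehicle control wells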); conditions: HeLa MKP-3 transfected, phospho-Erk imaging KS statistic, at 10 µM, cells stimulated with TPA for 15 min
# [3] = molecular target: Dual specificity protein phosphatase 6 (Homo sapiens) (UniProt Q16828); assay: as above; conditions: HeLa MKP-3 transfected, phospho-Erk imaging KS statistic; at 10 µM; stronger effect = higher value; cells stimulated with TPA for 15 min
# Chain of Dual specificity protein phosphatase 6 (Homo sapiens) (Q16828 whole entry, looked up): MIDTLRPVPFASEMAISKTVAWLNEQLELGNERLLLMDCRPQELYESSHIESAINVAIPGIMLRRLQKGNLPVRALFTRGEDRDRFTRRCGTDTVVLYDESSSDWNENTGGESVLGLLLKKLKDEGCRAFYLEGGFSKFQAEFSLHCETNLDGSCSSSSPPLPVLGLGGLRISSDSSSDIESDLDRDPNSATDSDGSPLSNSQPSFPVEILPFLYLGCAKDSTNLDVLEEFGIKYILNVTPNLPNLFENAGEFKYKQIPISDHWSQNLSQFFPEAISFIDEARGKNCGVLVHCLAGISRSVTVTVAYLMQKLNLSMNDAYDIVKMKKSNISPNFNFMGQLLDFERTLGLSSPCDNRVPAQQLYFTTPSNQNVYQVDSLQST
# [4] = molecular target: Voltage-gated potassium channel subunit beta-2 (Rattus norvegicus) (UniProt P62483); assay: inhibitors of rat Kvbeta2 reductase activity – biochemical, NADPH fluorescence, primary screen (AID 622;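 active = fluorescence slope higher than the sample average by over 3 SD, cut at about -0.22 in these data, passing the limit was not always enough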;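 note: slope of raw intensity against log time taken from 70 to 1610 s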); conditions: recombinant KvBeta, 4-cyanobenzaldehyde reduction, at 10 µM, stronger effect = higher value
# Chain of Voltage-gated potassium channel subunit beta-2 (Rattus norvegicus) (P62483 whole entry, looked up): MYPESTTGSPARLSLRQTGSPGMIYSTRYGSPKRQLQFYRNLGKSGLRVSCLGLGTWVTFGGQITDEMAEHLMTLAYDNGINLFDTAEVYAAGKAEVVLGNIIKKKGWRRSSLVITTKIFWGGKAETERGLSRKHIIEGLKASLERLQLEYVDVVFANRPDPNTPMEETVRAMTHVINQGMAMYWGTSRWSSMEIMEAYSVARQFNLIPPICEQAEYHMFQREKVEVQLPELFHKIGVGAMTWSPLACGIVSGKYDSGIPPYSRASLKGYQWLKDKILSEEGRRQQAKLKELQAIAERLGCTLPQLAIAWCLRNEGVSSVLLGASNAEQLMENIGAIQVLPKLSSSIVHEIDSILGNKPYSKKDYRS
# [5] = molecular target: Voltage-gated potassium channel subunit beta-2 (Rattus norvegicus) (UniProt P62483); assay: enhancers of rat Kvbeta2 NADPH turnover – biochemical, NADPH fluorescence, primary screen (AID 623;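 active = NADPH fluorescence slope more negative than the mean of all samples by about 3 SD, 99.7% confidence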;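 note: fluorescence intensity change per second fitted from 20 to 320 s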); conditions: Recombinant KvBeta, NADPH fluorescence decrease slope, 10 min; at 10 µM; stronger effect = lower value
# [6] = molecular target: Muscarinic acetylcholine receptor M4 (Homo sapiens) (UniProt P08173); assay: M4-linked GIRK flux change, two-sided – cell-based, HEK293 M4/GIRK, thallium flux, BTC-AM, M4 allosteric agonist project, primary screen (AID 625;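 active = fluorescence slope after compound addition differing from the mean of all tested samples at 99.7% confidence, mostly higher but some lower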;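 note: thallium influx through GIRK channels coupled to M4 in HEK293 cells with BTC-AM dye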); conditions: at 10 µM, actives lie on both sides
# Chain of Muscarinic acetylcholine receptor M4 (Homo sapiens) (P08173 whole entry, looked up): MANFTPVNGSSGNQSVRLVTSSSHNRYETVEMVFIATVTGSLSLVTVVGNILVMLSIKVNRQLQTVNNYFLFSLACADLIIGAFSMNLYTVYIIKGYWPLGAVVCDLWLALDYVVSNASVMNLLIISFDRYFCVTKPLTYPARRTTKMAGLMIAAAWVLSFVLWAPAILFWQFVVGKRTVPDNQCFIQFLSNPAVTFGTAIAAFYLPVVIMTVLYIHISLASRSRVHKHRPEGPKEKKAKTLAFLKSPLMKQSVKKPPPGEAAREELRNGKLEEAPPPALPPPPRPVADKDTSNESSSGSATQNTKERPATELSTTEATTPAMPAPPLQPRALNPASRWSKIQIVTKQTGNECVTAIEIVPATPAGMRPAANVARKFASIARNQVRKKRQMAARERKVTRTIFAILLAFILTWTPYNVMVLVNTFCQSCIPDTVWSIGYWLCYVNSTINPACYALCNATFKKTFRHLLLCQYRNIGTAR
# [7] = inhibitors of larval lipid processing in zebrafish, primary screen, whole organism, PED6 fluorescence, gall bladder and intestine (AID 686;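 active = a full or partial loss of lipid-probe fluorescence in the fish gall bladder, intestine or both, judged by eye; inactive = no fluorescence loss, or compound toxic to the fish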;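 note: larvae 5 to 7 days old with five fish per well; signal comes from phospholipase A2 cleavage of quenched PED6 carried via bile; overnight exposure to compound and PED6 before scoring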); conditions: Zebrafish larvae PED6 lipid processing, fluorescence scoring; screened at 20 µM (by protocol)
# [8] = loss of swimming-algae plug formation – whole organism, Chlamydomonas reinhardtii, WT vs cilia-less mutant, absorbance, 96-well, primary screen (AID 463189); conditions: Chlamydomonas reinhardtii gravitaxis, OD600 absorbance, 2 days; at 10 µM; stronger effect = higher value;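 note: 0% = wild type cc124 cells in DMSO and 100% = ciliumless bld1 mutant cells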
# [9] = molecular target: Alpha-2C adrenergic receptor (Homo sapiens) (UniProt P18825); assay: compounds altering alpha2C-coupled GIRK flux – cell-based, HEK293 alpha2C/GIRK1/2, thallium flux, primary screen (AID 624;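 active = fluorescence slope after compound addition differing from the mean of all screened samples at 99.7% confidence, in either direction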;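 note: slope of fluorescence ratio to pre-addition baseline per second over 15 to 24 s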); conditions: thallium flux BTC fluorescence, at 10 µM, actives lie on both sides
# Chain of Alpha-2C adrenergic receptor (Homo sapiens) (P18825 whole entry, looked up): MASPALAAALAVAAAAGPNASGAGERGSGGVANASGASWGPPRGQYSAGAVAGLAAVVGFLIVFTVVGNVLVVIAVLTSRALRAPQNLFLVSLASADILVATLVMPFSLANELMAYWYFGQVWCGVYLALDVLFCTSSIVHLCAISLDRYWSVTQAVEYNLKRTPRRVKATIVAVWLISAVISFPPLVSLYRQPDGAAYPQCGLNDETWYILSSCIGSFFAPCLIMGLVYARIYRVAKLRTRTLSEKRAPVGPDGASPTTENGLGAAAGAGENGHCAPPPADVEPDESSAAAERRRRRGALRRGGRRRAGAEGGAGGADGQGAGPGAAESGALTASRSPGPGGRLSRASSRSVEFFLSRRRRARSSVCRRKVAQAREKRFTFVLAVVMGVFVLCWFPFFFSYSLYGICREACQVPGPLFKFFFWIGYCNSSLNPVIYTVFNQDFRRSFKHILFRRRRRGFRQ
# [10] = blockers of RIG-like receptor reporter activation – cell-based, Sendai virus stimulus, luciferase, 10K MLSCN set, TLR/RLR signaling modifier project, primary screen (AID 602276;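 active = inhibition at or above 50% at 10 µM; inactive = inhibition below 50%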;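 note: firefly luciferase from ISG56 promoter only with Renilla not read in this screen; 0% = Sendai virus plus DMSO and 100% = medium plus DMSO without virus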); conditions: HEK293 RL24 IRF3 luciferase reporter, at 10 µM, stronger effect = higher value
# [11] = TLR3 IRF3 reporter activation blockers – cell-based, poly I:C stimulus, luciferase, 10K MLSCN set, primary screen (AID 602277;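 active = inhibition of the reporter signal at or above 50%; inactive = inhibition below 50%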); conditions: HEK293-TLR3 RL24 IRF3 luciferase reporter, at 10 µM, stronger effect = higher value
# [12] = measured here: cell density z-score
# [13] = measured here: nuclear c-Myc green intensity z-score
# [14] = measured here: nuclear pErk red intensity z-score, stronger effect = higher value
SMILES,inhibition [1],nuclei count [1] [%],"z-score [2, 12]","z-score [2, 13]","z-score [2, 14]",inhibition [3],fluorescence slope [4],NADPH fluorescence slope [5],fluorescence slope [6],outcome [7],inhibition [8],slope [9],inhibition [10],inhibition [11]
O=C(NC1CCCCC1)[C@H](O)[C@@H](O)C(=O)NC1CCCCC1,-94% (inactive),140,-1.12,0.563,0.453,5.57% (inactive),-0.381 (inactive),-4.7e-05 (inactive),0.00717 (inactive),inactive,-2.73% (inactive),,,
Oc1oc(-c2ccccc2)nc1C=NCc1ccncc1,5.8% (inactive),104,0.0106,-0.425,0.0699,13.2% (inactive),-0.353 (inactive),7.6e-07 (inactive),0.00715 (inactive),inactive,-10.3% (inactive),,,
CC[C@]1(O)C[C@@H]2CN(CCc3c([nH]c4ccccc34)[C@@](C(=O)OC)(c3cc4c(cc3OC)N(C)[C@H]3[C@@](O)(C(=O)OC)[C@H](OC(C)=O)[C@]5(CC)C=CCN6CC[C@]43[C@@H]65)C2)C1,-205% (inactive),78,-0.32,-0.704,1.1,-12.3% (inactive),-0.495 (inactive),-2.5e-05 (inactive),,inactive,-7.31% (inactive),0.00463 (inactive),23.8% (inactive),90.5% (active)
Cc1cc(C)n(C(=O)CNC(=O)c2cccs2)n1,-109% (inactive),182,0.591,-1.67,-0.663,7.48% (inactive),-0.404 (inactive),-3.1e-05 (inactive),0.00505 (inactive),inactive,16.6% (inactive),,,
CCOC(=O)C(Oc1ccc(=O)[nH]n1)C(C)=O (centres undefined),-70.7% (inactive),105,-0.778,0.196,-1.16,22.7% (inactive),-0.398 (inactive),-7.7e-06 (inactive),0.00606 (inactive),inactive,-3.15% (inactive),,,
O=C(CCCN1CCC(O)(c2ccc(Cl)cc2)CC1)c1ccc(F)cc1,-112% (inactive),130,1.12,-0.669,-0.889,10.2% (inactive),-0.485 (inactive),-4.2e-05 (inactive),0.00387 (inactive),,-2.31% (inactive) and 3.84% (inactive),,-13% (inactive),-5.69% (inactive)
